# Results taken from PubChem BioAssay AID504832 (National Center for Advancing Translational Sciences (NCATS), 2011).
# About 18,000 (5.8%) of roughly 310,000 compounds were called active. Entries that show only a call come without a potency. Roughly 22% stayed inconclusive and do not appear here. The sample holds actives, similar compounds and a random draw of the others, so the mix is not that of the screen. Values without a mark were called inactive. Calls come from the whole dose curve; as a rule, active = well fitted inhibition curve with a large enough effect; inconclusive = small, poorly fitted or top-dose-only effect, or another doubt; inactive = no such curve, though single readings can be large or run the other way.
# Test: Primary qHTS for delayed death inhibitors of the malarial parasite plastid, 48 hour incubation
# Conditions: P. falciparum luciferase growth in erythrocytes; series mostly up to 28.7 µM
# How it was run: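 Read-out is firefly luciferase luminescence from an integrated reporter in P. falciparum, so falling signal marks reduced parasite growth. Infected erythrocytes were at 2% hematocrit and 0.1% parasitemia (final) in Albumax-supplemented RPMI 1640.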
# Potency is the fitted concentration of half-maximal effect.
SMILES,Potency,"activity change, negative = inhibition"
COc1ccc(C(=O)NCC(=O)N/N=C/c2cccnc2)cc1,inactive,–
COC(=O)c1ccc(C(=O)OC)c(NC(=S)N2CCN(c3cc(Cl)ccc3C)CC2)c1,inactive,–
CC(C)C(=O)N1CCN(c2nc(-c3ccccc3)c3c(c2C#N)CC(C)(C)OC3)CC1,13.1 µM (active),–
O=C1NCCn2nc3ccccc3c21,inactive,–
COCCNC(=O)c1ccc2c(c1)ncn2-c1ccc(C)c(Cl)c1,inactive,–
Cc1cc(NC(=O)CSC2=NS(=O)(=O)c3cc(Cl)ccc3N2)no1,inactive,–
CCCCn1c(SCC(=O)N2CCCC2=O)nc2cc(S(N)(=O)=O)ccc21,inactive,–
COc1ccc(-c2nn(-c3ccccc3)cc2C(=O)Nc2nc(CC(C)=O)ns2)cc1,inactive,–
O=C(COC(=O)c1cccs1)Nc1ccccc1Cl,inactive,–
O=C1c2ccccc2C(=O)C1c1ccccc1F,inactive,–
O=C(NCCc1ccccn1)c1nc(Cn2cc([N+](=O)[O-])cn2)no1,inactive,–
O=C(c1ccccc1)c1ccc(C(=O)N2CCN(c3ccccc3)CC2)cc1,inactive,–
Cc1ccc(NS(=O)(=O)c2ccc(F)cc2)nc1,inactive,–
C=CCOc1ccccc1NC(=O)CN1C(=O)CNC1=O,inactive,–
COc1ccc(S(=O)(=O)NC(C)c2ccccc2)cc1C(=O)N1CCCCC1 (stereo unspecified),inactive,–
CN(C)/N=C/c1cn(-c2ccccc2)nc1-c1cccnc1,inactive,–
CCc1ccc2c(c1)cc(CN(C(=S)Nc1ccccc1Cl)C1CC1)c1nnnn12,6.57 µM (active),–
COc1cc(C(=O)NCC(=O)N2CC=C(c3ccccc3)CC2)cc(OC)c1OC,inactive,–
Cc1ccc(N(C(=O)Cc2cccs2)C(C(=O)NCC2CCCO2)c2ccncc2)cc1 (stereo unspecified),inactive,–
O=C(NCCc1c[nH]c2ccccc12)C(=O)NCC1CCCO1 (stereo unspecified),inactive,–
Cc1ccccc1NCC(=O)N/N=C\c1ccc([N+](=O)[O-])s1,9.28 µM (active),–
CCN(CC)c1ccc(S(=O)(=O)N2CCOCC2)cc1NC(=O)CSc1cccc[n+]1[O-],inactive,–

SMILES,Potency,"activity change, negative = inhibition"
Cc1cc(C)c(C#N)c(SCc2ccccc2C(=O)O)n1,inactive,–
Cc1ccccc1CN1C[C@@H]2C[C@@H](c3cn(C)nc3-c3ccccc3)N3CCC[C@@]23C1=O,6.57 µM (active),–
COc1ccc(C(c2nnnn2Cc2cccs2)N2CCN(c3ccccc3)CC2)cc1OC (stereo unspecified),14.7 µM (active),–
Cc1ccc(NC(=O)CCN2C(=O)c3ccccc3C2=O)cc1C,inactive,–
CCOc1ccc(OCCSc2nc3ccccc3n2CC(=O)O)cc1,inactive,–
O=[N+]([O-])c1ccccc1S(=O)(=O)Nc1cccc2cccnc12,2.33 µM (active),–
CN(C1CCS(=O)(=O)C1)S(=O)(=O)c1ccc2ccccc2c1 (stereo unspecified),inactive,–
CC(C)Oc1ccc(C(=O)NCC(=O)Nc2ccc3c(c2)CCC3)cc1,inactive,–
O=C(NNc1c2ccccc2nc2ccccc12)c1cc2ccccc2cc1O,11.7 µM (active),–
NC(=O)CSc1nnc(NC(=O)c2ccc(Br)o2)s1,inactive,–
COc1ccccc1C(=O)NC(=S)NC12CC3CC(CC(C3)C1)C2,inactive,–
Cc1cc(C)c(S(=O)(=O)c2ccc(F)cc2C)c(=O)[nH]1,inactive,–
CC(OC(=O)CN1C(=O)COc2ccccc21)C(=O)NCc1ccc(F)cc1 (stereo unspecified),inactive,–
O=C(Nc1nc2ccc([N+](=O)[O-])cc2s1)c1ccncc1,inactive,–
CSc1ccccc1C(=O)OCC(=O)N1CCN(C(C)=O)CC1,inactive,–
CC1(c2ccc(Cl)cc2Cl)NC(=O)N(CC(=O)Nc2cccnc2Cl)C1=O (stereo unspecified),inactive,–
CN(CC(=O)Nc1cccc(F)c1)C(=O)CC1CCCC1,inactive,–
Cc1sc(NC(=O)C2=COCCO2)c(C#N)c1C,inactive,–
CCC(=C/c1sc2ccc3ccccc3c2[n+]1C)/C=C1\Sc2ccc3ccccc3c2N1C,0.928 µM (active),–
CC(=O)N1CCN(C(=O)c2cc(-c3ccc(C)o3)nc3ccccc23)CC1,inactive,–
O=C(C1CCCN(S(=O)(=O)c2ccccc2)C1)N1CCN(c2ccc(F)cc2)CC1 (stereo unspecified),13.1 µM (active),–
Cc1ccc(S(=O)(=O)N2CCCC(C(=O)N3CCN(C)CC3)C2)cc1 (stereo unspecified),inactive,–

SMILES,Potency,"activity change, negative = inhibition"
Cc1ccc(NC(=O)NC(=O)c2ccccc2)cc1F,inactive,–
COc1ccc(CCNCc2c(-c3ccccc3)n(C)c3ccccc23)cc1,11.7 µM (active),–
CC(C)c1ccccc1OCC(O)CN(CC(O)COc1cccc2ccccc12)C(C)C (stereo unspecified),1.65 µM (active),–
COc1ccccc1N1CCN(/N=C/c2ccc(O)cc2O)CC1,inactive,–
COc1c(C)cc(C(=O)C2CCCN(S(=O)(=O)c3c(C)noc3C)C2)cc1C (stereo unspecified),9.28 µM (active),–
O=C(CSc1nccc(=O)[nH]1)Nc1ccc(N2CCOCC2)c(Cl)c1,inactive,–
O=C1c2ccccc2C(=O)N1c1cccc2ccccc12,inactive,–
O=C(Nc1ccccc1N1CCOCC1)c1ccc(OCc2cscn2)cc1,inactive,–
CCOc1ccc(N(CC(=O)NCC2CCCO2)S(=O)(=O)c2ccc(C)cc2)cc1 (stereo unspecified),inactive,–
COc1cccc(C(=O)Nc2ccc(N3CCCC3)cc2)c1,inactive,–
N#CC1=C(SCc2ccccc2)NC(=O)C(C#N)C12CCCC2 (stereo unspecified),inactive,–
O=C(Cn1c(=O)n(Cc2ccco2)c(=O)c2ccccc21)NCC1CCCO1 (stereo unspecified),inactive,–
CCOc1cc(/C=N/NC(=O)CN2CCCCC2)ccc1O,inactive,–
CC(=O)NCCC(=O)Nc1cc(S(=O)(=O)N2CCOCC2)ccc1N1CCOCC1,inactive,–
Cc1c(Cl)cccc1NC(=S)NCC(O)c1ccccc1 (stereo unspecified),inactive,–
O=C(c1cc(-c2ccc(Cl)cc2)on1)N1CCN(c2ccccc2)CC1,inactive,–
CSCCC(NC(=O)c1ccco1)C(=O)Nc1cc(C)ccn1 (stereo unspecified),inactive,–
CCCCn1c(N)c(N(CCOC)C(=O)c2sc3ccccc3c2Cl)c(=O)[nH]c1=O,inactive,–
COC(=O)c1c(NC(=O)c2ccccc2F)sc2c1C(C(=O)OC)CC2 (stereo unspecified),inactive,–
O=c1c2ccccc2oc2nc(C3CCCCC3)n(Cc3ccco3)c(=O)c12,13.1 µM (active),–
CCc1ccc(-c2cc(C)no2)cc1S(=O)(=O)NCCc1ccc(S(N)(=O)=O)cc1,inactive,–
CCc1cc2c(NC(Cc3ccccc3)C(=O)O)ncnc2s1 (stereo unspecified),inactive,–

SMILES,Potency,"activity change, negative = inhibition"
Cc1ccc(S(=O)(=O)Nc2ccc3ncccc3c2)cc1,inactive,–
COc1ccc(C)cc1NC(=O)c1cc(-c2ccccc2)nc2c1cnn2C(C)C,4.65 µM (active),–
COc1ccc(OCc2cc(C(=O)NCC3(C)COC3)no2)c(Cl)c1,inactive,–
Oc1ccc(/C=N/Nc2ccc(C(F)(F)F)cn2)cc1O,inactive,–
CC(=O)c1cccc(NC(=O)c2cc(C)nn2-c2ccccc2)c1,–,-2.83% [at 0.00184 µM]
COc1cc(N=Cc2c(O)c3ccccc3oc2=O)c(OC)cc1Cl,inactive,–
CCOC(=O)c1cc(S(=O)(=O)NCCc2ccc(OC)c(OC)c2)cn1C,inactive,–
Cc1[nH]c(C)c(S(=O)(=O)N2CCC(C)CC2)c1C(=O)N1CCCC1,inactive,–
CCN(CC(=O)Nc1ccc2c(c1)OCO2)S(=O)(=O)c1ccccc1,inactive,–
O=C(Cc1ccc2c(c1)CCCC2)Nc1ccccc1Cl,11.7 µM (active),–
Cc1ccc(CCNC(=O)c2ccc3nc4ccccc4c(=O)n3c2)cc1,inactive,–
COc1ccccc1N1CC(C(=O)Nc2nnc(SCC(=O)NC(C)C)s2)CC1=O (stereo unspecified),inactive,–
COc1ccccc1C(=O)NCc1nnc(SC(C)C(=O)Nc2nccs2)n1C (stereo unspecified),inactive,–
CCOCCCNC(=O)c1cc2c(=O)n3ccccc3nc2s1,inactive,–
OC(COc1ccccc1)Cn1cc(Br)cn1 (stereo unspecified),inactive,–
COc1ccc(N(C(=O)c2cccnc2)S(=O)(=O)c2ccc(OC)c(OC)c2)cc1,inactive,–
CC1C(=O)Nc2ccccc2N1C(=O)c1c(F)cccc1F (stereo unspecified),inactive,–
Cc1cc(C)nc(N/N=C/c2c(CO)cnc(C)c2O)n1,10.4 µM (active),–
CCOC(=O)c1ccccc1NC(=O)COC(=O)C(Cc1c[nH]c2ccccc12)NC(C)=O (stereo unspecified),inactive,–
O=C(OCc1nnc(-c2ccccc2)o1)c1cc(=O)[nH]c2ccccc12,inactive,–
N#Cc1c(Cl)nc(-c2cccnc2)nc1-c1ccccc1,inactive,–
c1ccc(CCn2nnnc2CN2CCN(C3CCCC3)CC2)cc1,inactive,–

SMILES,Potency,"activity change, negative = inhibition"
COCCNC(=O)c1ccc(-n2c(SCc3cccnc3)nc3ccccc3c2=O)cc1,inactive,–
COc1cc(OC)c(C(=O)NCc2ccc3c(c2)OCO3)cc1OC,inactive,–
Cc1cccc(N(C(=O)c2sc(C)nc2C)C(C(=O)NCC2CCCO2)c2ccccc2)c1 (stereo unspecified),inactive,–
COc1ccc(S(=O)(=O)N2CCN(C(=S)NCC3CCCO3)CC2)cc1OC (stereo unspecified),1.85 µM (active),–
CC(=O)Nc1ccc(S(=O)(=O)NNC(=O)CCc2ccccc2)cc1,inactive,–
COC(=O)c1cccc(N(CC(=O)NCC2CCCO2)C(=O)CCC(=O)Nc2cc(C)on2)c1 (stereo unspecified),inactive,–
Cc1cc(C(=O)COC(=O)c2cccs2)c(C)n1-c1c(C)n(C)n(-c2ccccc2)c1=O,inactive,–
Cc1cc(C)n(-c2cc(Oc3ccccc3)ncn2)n1,inactive,–
CCc1ccc(NC(=O)Cn2ncn3c(cc4ccccc43)c2=O)cc1,inactive,–
Cn1c(=O)c2c(nc(NCCNC(=O)c3ccco3)n2Cc2ccccc2F)n(C)c1=O,inactive,–
CCCSc1nc(NCc2ccco2)c2c3c(sc2n1)COC(C)(CC)C3 (stereo unspecified),9.28 µM (active),–
CCN(C(=O)CSc1ncnc2sccc12)c1c(N)n(Cc2ccccc2)c(=O)[nH]c1=O,inactive,–
Cc1cc(=O)oc2c(C)c(OCC(=O)N3CCN(Cc4ccc5c(c4)OCO5)CC3)ccc12,inactive,–
CC(C)c1ccc(N(C(=O)c2ccco2)C(C(=O)NC2CCCC2)c2cccnc2)cc1 (stereo unspecified),9.28 µM (active),–
COCc1cc(=O)n2[nH]c(C)c(-c3ccccc3)c2n1,inactive,–
COc1cc(NC(=O)c2ccccc2)c(OC)cc1NC(=O)Cc1ccccc1,inactive,–
Cc1cccc(-n2nc3c(c2NC(=O)c2cc4ccccc4o2)CS(=O)(=O)C3)c1,inactive,–
O=C(Nc1ccccc1)N1CCN(C2c3ccccc3-c3ccccc32)CC1,2.62 µM (active),–
